About 83,000 compounds went through this panel and 20% of them were active in at least one assay; those are over-represented in the sample as a whole.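 The endpoint reported here, percent growth, reads 100 for growth as untreated, 0 for no net growth and -100 for all cells dead.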 Unmarked numbers belong to inactive results. Calls of active or inactive are those of the source. How the source made its calls: active means growth percent below 10; inactive means the rest.
system: MDA-MB-468 breast; assay: NCI-60 one-dose screen, 48 h (100 = growth as untreated, 0 = no growth, -100 = all killed); settings: 10 µM unless noted

Question: How did the growth turn out when `Cc1ccc(OC(=O)c2ccc(Cl)cc2)cc1` was run?
Answer: 105%

Question: `CCCCn1c(C(=O)c2c[nH]c3ccccc23)n[nH]c1=S` was tested. Which growth did it give?
Answer: 109%

Question: For `CCCCSc1ccc2nc(-c3ccc(OCCCN=C(N)N)cc3)cn2c1`, which growth is on record?
Answer: 35.6%

Question: Which growth does the source give for `O=C(/C=C/c1ccc2ccccc2c1)Nc1ncc(Cc2ccccc2)s1` here?
Answer: 64%

Question: How did the growth turn out when `COC1=CC(c2ccc[nH]2)=N/C1=C\c1[nH]c(C)c(C(=O)CCCCC(=O)NCc2ccccc2)c1C` was run?
Answer: 4.21% (active)

Question: Which growth does the source give for `CCCCn1c(=O)c2c(nc(NCCc3ccc(O)c(O)c3)n2CCC)n(CCCC)c1=O` here?
Answer: 82.2%

Question: Which growth does the source give for `OC(c1cccc(-n2ccc(C(F)(F)F)n2)c1)c1cnccc1NC1CCCCCC1` (stereo unspecified) here?
Answer: -59.4% (active)

Question: Which growth does the source give for `CC(=O)OCc1cc(-c2nc3ccccc3[nH]c2=O)nn1-c1ccc(Cl)cc1` here?
Answer: 89.3%

Question: Which growth does the source give for `Cc1n(Cc2ccc3ccccc3n2)cc[n+]1Cc1ccc2ccccc2n1` here?
Answer: 8.07% (active)

Question: Which growth does the source give for `O=C1/C(=C\C(Cl)=C/c2ccc([N+](=O)[O-])cc2)SC(=S)N1CCc1ccc(O)cc1` here?
Answer: -84.7% (active)

Question: `CCc1c(C(=O)Nc2ccc3ccccc3c2)[nH]c(C)c1C(C)=O` was tested. Which growth did it give?
Answer: 83.7%

Question: For `Nc1nc(Cl)c2ncn(Cc3cc4c(cc3I)OCO4)c2n1`, which growth is on record?
Answer: 7.98% (active)

Question: For `C=C1C(=O)O[C@H]2[C@H]1CC/C(COC(=O)c1ccc(Br)cc1)=C\CC[C@@]1(C)O[C@@H]21`, which growth is on record?
Answer: -23.1% (active)

Question: With `N/C(=N\OC(=O)CSc1nc2ccccc2s1)c1ccc2ccccc2c1` as the compound, how does the growth read?
Answer: 102%

Question: `C=C(C)[C@@H]1CC[C@]2(C(=O)N3CCN(CC)CC3)CC[C@]3(C)[C@H](CC[C@@H]4[C@@](C)(CCC(=O)N5CCN(CC)CC5)[C@H](C(=C)C)CC[C@]43C)[C@@H]12` was tested. Which growth did it give?
Answer: 43.4%

Question: How did the growth turn out when `Cc1occc1-c1n[nH]c(=S)n1N1C(=O)CSC1=S` was run?
Answer: 103%

Question: Which growth does the source give for `CC(=O)c1ccc(Nc2nc(NCCO)nc(Nc3ccc(Cl)cc3)n2)cc1` here?
Answer: 65.7%

Question: With `Cn1c2ccccc2c2nn(Cc3ccccc3)c(=O)nc21` as the compound, how does the growth read?
Answer: 106%

Question: For `O=C(CCN1C(=O)/C(=C/c2ccc(O)cc2)SC1=S)Nc1ccccc1`, which growth is on record?
Answer: 100%

Question: For `Oc1ccc2ccccc2c1C1NN=C(c2ccccc2)S1` (stereo unspecified), which growth is on record?
Answer: 3.89% (active)

Question: With `CCN1C(=O)N(c2ccccc2)C2NC(=S)N(/N=C/C=C/c3ccccc3)C21` (stereo unspecified) as the compound, how does the growth read?
Answer: 5.41% (active)

Question: For `CC1(C)S[C@@H]2[C@H](NC(=O)[C@H](C(=O)O)c3cccs3)C(=O)N2[C@H]1C(=O)O`, which growth is on record?
Answer: 102%

Question: How did the growth turn out when `O=C(/C=C\c1ccnc2ccccc12)c1ccc([N+](=O)[O-])cc1` was run?
Answer: 57.5%

Question: `Cc1nc2sc(C(=O)Nc3ccccc3)c(N)c2cc1C(C)O` (stereo unspecified) was tested. Which growth did it give?
Answer: 28.6%

Question: `CNC(=O)c1cc(N2CCc3cc(NC(=O)Nc4ccc(N5CCOCC5)c(C(F)(F)F)c4)ccc32)ccn1` was tested. Which growth did it give?
Answer: 49.6%

Question: For `Cc1nc(-c2ccccc2)sc1CC#N`, which growth is on record?
Answer: 104%

Source: PubChem BioAssay (NCI)
